IMPase Li inh = cell-permeable IMPase inhibitors with lithium potentiation | CHO-M1 cells, IP1 TR-FRET (IP-One), carbachol + lithium | Potency, µM (top dose mostly 59.4 µM), inactives show at the highest dose activity, negative = IMPase inhibition, usual class: inhibitors | 210,000 compounds, 0.35% hits | AID 1457;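 also: IP1 builds up when IMPase is blocked and the TR-FRET signal falls; potency is read from the fitted curve at half-maximal effect; plate controls were basal vehicle for no effect and high inhibitor control for full effect; nearly all actives have a fitted effect of over 50% in size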
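CHO cells stably expressing M1 receptor (2000/well) were cultured 16–30 h, then exposed to compounds with a small lithium addition for 30 min at 37C. IP1 was measured by TR-FRET competition; AC50 from Hill fits.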
PNC assembly inh = inhibitors of perinucleolar compartment assembly; PC3M PTB-GFP, PNC prevalence imaging, 16 h; stronger effect = lower value; activity change (PNC), negative = inhibition, % at 10 µM; 140,000 compounds, 3.1% hits; AID 2417;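 active = readout at or below -70, meaning at least 70% loss of cells showing the perinucleolar compartment, a nuclear body marking cancer cells; inconclusive = readout between -30 and a set limit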;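 also: plate controls were DMSO wells for no effect and camptothecin positive control wells for full effect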
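PC3M cells stably expressing PTB-GFP, 750–1000 cells/well, treated 16 h at 37 °C with compound (23 nl of library stock), in duplicate. After paraformaldehyde fixation and Hoechst stain, imaged at 20x; PNC prevalence scored by image analysis.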
IMPase cell inh = IMPase inhibition in cells | P97697 | CHO-M1 cells, IP1 accumulation, HTRF TR-FRET ratio | inhibition (IP1 accumulation), % at 46.1 µM | 120,000 tested, under 10 active | AID 901; active = well fitted curve in the direction sought with a large enough effect in the signal ratio, not every such curve was filed as active; inconclusive = small, poorly fitted or top-dose-only effect, or a change in a side signal; inactive = no such curve, though single readings can be large or run the other way; the % refers to the signal ratio;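 also: cells stimulated with carbachol in lithium chloride buffer; plate controls were DMSO basal wells for no effect and reference inhibitor wells for full effect; higher means more IMPase inhibition seen as more IP1 and lower FRET ratio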
Target sequence (P97697 whole entry, looked up): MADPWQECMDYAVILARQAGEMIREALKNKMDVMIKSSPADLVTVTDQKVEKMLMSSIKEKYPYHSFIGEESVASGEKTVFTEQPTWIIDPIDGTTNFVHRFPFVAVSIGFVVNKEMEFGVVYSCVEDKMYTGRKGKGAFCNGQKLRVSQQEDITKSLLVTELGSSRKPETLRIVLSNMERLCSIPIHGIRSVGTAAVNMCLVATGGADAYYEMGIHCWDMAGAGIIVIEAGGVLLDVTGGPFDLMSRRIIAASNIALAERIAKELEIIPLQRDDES
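Measured: the HTRF emission ratio (665/620 nm) plus the 620 nm donor channel, each fitted to the Hill equation to give AC50. Cells were CHO-M1 given compounds up to 46 uM and a 30 min carbachol stimulation at 37C.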
HPGD inh = inhibitors of human 15-hydroxyprostaglandin dehydrogenase (HPGD) | P15428 | purified HPGD, NADH fluorescence kinetic, PGE2 substrate | Potency, µM, for the others: at the highest dose activity change, negative = inhibition, hits mostly inhibitors | 150,000 compounds, 4.3% hits | AID 894; active = well fitted inhibition curve with a large enough effect, not every such curve was filed as active; inconclusive = small, poorly fitted or top-dose-only effect, or another doubt; inactive = no such curve, though single readings can be large or run the other way; also: potency is read from the fitted curve at half-maximal effect
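NADH formation kinetics: reaction with 30 uM PGE2 and 1 mM NAD+ (final), 20 nM enzyme, Tris-HCl pH 8 with Tween 20, after 15 min compound preincubation at room temperature. Fluorescence change, last versus first of five reads.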
ALDH1A1 inh = ALDH1A1 (human) enzyme inhibition; 220,000 compounds, 7.3% hits; Potency, µM (titrated, usually from 75.3 µM), without a hit: at the top dose activity, negative = inhibition, usual class: inhibitors; Purified ALDH1A1, NADH fluorescence, propionaldehyde substrate; P00352; AID 1030; active = well fitted inhibition curve with a large enough effect, not every such curve was filed as active; inconclusive = small, poorly fitted or top-dose-only effect, or another doubt; inactive = no such curve, though single readings can be large or run the other way;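 also: potency is read from the fitted curve at half-maximal effect; plate controls were no enzyme wells and a reference inhibitor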
Target sequence (P00352 whole entry, looked up): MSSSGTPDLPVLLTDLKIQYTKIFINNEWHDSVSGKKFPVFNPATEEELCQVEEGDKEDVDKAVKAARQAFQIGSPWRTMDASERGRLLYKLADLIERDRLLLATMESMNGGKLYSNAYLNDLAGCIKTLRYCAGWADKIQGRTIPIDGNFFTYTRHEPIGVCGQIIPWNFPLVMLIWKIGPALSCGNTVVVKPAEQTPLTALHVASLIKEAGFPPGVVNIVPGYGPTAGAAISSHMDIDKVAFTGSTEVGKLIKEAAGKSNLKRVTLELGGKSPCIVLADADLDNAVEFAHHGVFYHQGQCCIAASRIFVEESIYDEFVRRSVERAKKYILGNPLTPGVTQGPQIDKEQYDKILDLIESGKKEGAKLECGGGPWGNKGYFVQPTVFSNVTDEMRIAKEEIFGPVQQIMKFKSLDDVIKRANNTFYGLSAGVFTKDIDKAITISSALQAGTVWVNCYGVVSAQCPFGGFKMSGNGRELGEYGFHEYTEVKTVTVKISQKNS
12-hLO inh = blocks human 12-lipoxygenase activity; P18054; purified 12-hLO, xylenol orange hydroperoxide absorbance; Potency, µM (series often up to 57.1 µM), for inactives: at the highest dose activity change, negative = inhibition, usual class: inhibitors; 150,000 compounds, 0.12% hits; AID 1452; also: potency is read from the fitted curve at half-maximal effect; nearly all actives have a fitted effect of over 55% in size
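Hydroperoxide formation by human 12-lipoxygenase from 40 uM arachidonic acid was followed colorimetrically via ferric-xylenol orange complex, using the 573/405 nm absorbance ratio. Enzyme concentration was 150 nM, with 30 min reaction at room temperature.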
Active calls of the source: *; ? = inconclusive; . = not tested or not shown; [ ] = dose if it differs, or a comment. The list is not random: actives were taken first. Their share in the collection is about 11%. Unless noted, calls follow the shape of the dose curve; as a rule, active = well fitted curve in the direction sought with a large enough effect; inconclusive = small, poorly fitted or top-dose-only effect, or another doubt; inactive = no such curve, though single readings can be large; an effect the other way counts as inactive or inconclusive. Unless noted, % is scaled to controls: 0 for no effect and ±100 for the full control effect.

SMILES	IMPase Li inh	PNC assembly inh	IMPase cell inh	HPGD inh	ALDH1A1 inh	12-hLO inh
CN(C)c1ccc(CNC(=O)[C@@]2(C)C=C[C@@H](Cc3ccccc3)N2C)cc1	-8%	.	.	-15%	20µM*	-5%
COc1ccc(Nc2nnc(-c3ccc(C)c(S(=O)(=O)N4CCOCC4)c3)c3ccccc23)cc1	.	.	-2	.	.	.
COC(=O)N1C2(C=CC1(C)C(=O)NCc1ccc(N(C)C)cc1)CCCCC2 (stereo not given)	2%	.	.	-2%	25µM*	5%
c1cncc(CNCc2cccnc2)c1	2%	.	.	-3%	0%[13.5 µM]	-1%[11.4 µM]
CCCS(=O)(=O)N1CCCC(C(=O)N2CCN(C(=O)OCC)CC2)C1 (stereo not given)	-1%[38.3 µM]	22	-1	-5%	7%	-4%
C[C@H](N)C1CCC(C(=O)Nc2ccncc2)CC1 (stereo not given in full)	.	.	2	.	.	2%
Cc1cccc2sc(NC(=O)C3CCCO3)nc12 (stereo not given)	9%	-100*	1	-17%	-13%	-2%
COc1ccc(C(=O)Nc2cc(Cl)ccc2OC(=O)c2ccc(OC)cc2)cc1	21%[38.3 µM]	-12	-2	-8%	1µM*	-9%
CCN(CC)S(=O)(=O)c1ccc(/C(O)=C(\C#N)c2nc3ccccc3n2C)cc1	5%[38.3 µM]	6	4	-18%	20µM*	-3%
O=C(NCCc1ccccc1)c1ccc(-c2ccccc2C(F)(F)F)o1	11%	61	.	?	25µM*	-2%
CN(C)S(=O)(=O)c1cccc(-c2nnc(SCc3cc(Cl)cc4c3OCOC4)n2N)c1	0%[38.3 µM]	-13	2	7.1µM*	25µM*	-12%
c1ccc(CNc2nc(-c3ccc4c(c3)OCO4)nc3ccccc23)cc1	17%	.	.	.	?	.
Cc1ccc(C(=O)Nc2cccc(C(=O)NCc3ccccc3)c2)o1	0%[38.3 µM]	-10	-1	-19%	-2%	4%
C=CCNC(=S)NN=C1CCCCCCC1	23%	.	.	.	0.89µM*	.
O=C1C(=Cc2ccco2)C(=O)c2ccccc21	0%	32	.	-24%	13µM*	-2%
CS(=O)(=O)N1CCC2(CC1)CN(C(=O)Nc1ccccc1)C2	-5%	.	.	-7%	6%	1%
Cn1nnnc1SCCOc1ccc(C#N)cc1	-30%[38.3 µM]	6	6	-2%	8%	-4%
CN(C)c1ncnc2ccc(-c3ccoc3)cc12	6%	.	.	.	28µM*	.
CCN1CCc2c(sc(NC(=O)c3ccc(S(=O)(=O)N4CCOCC4)cc3)c2C(N)=O)C1	21%[38.3 µM]	27	9	-14%	40µM*	4%
COc1cc(OC)cc(C(=O)NNC(=O)c2ccccn2)c1	2%	?	-12	-8%	-4%	-3%
COc1ccc(C(=O)N2CCC3(CCN(Cc4nccs4)CC3)CC2)cc1	8%	.	.	-7%	-2%	-3%
CCOC(=O)c1cnn2c(N)c(C#N)cnc12	-4%	.	.	.	?	.
Cc1ccccc1OCC(=O)N/N=C/c1cn(Cc2ccccc2)c2ccccc12	7%	18	10	?	?	4%
O=C(Nc1ccc(NC(=O)C2CC2)cn1)c1ccccc1Cl	5%	-112*	0	-12%	3%	1%
CCOC(=O)CCN1C(=O)[C@H]2[C@H]3[C@H](O)[C@H](O)C/C(=N/NC(=O)OCc4ccc(OC)cc4)[C@H]3CC[C@@H]2C1=O	.	.	.	.	-5%[13.5 µM]	.
SMILES	IMPase Li inh	PNC assembly inh	IMPase cell inh	HPGD inh	ALDH1A1 inh	12-hLO inh
O=C(CSCc1ccccc1)NCc1ccc2c(c1)OCO2	-8%[38.3 µM]	32	2	20µM*	?	-5%
CCCS(=O)(=O)c1nc(S(=O)(=O)c2ccc(C)cc2)c(N2CCCC2)s1	-1%[38.3 µM]	?	11	-17%	7.9µM*	1%
O=c1c(-c2ccc(O)cc2)coc2c(C3OC(CO)C(O)C(O)C3O)c(O)ccc12 (stereo not given)	-8%	.	.	?	?	5%
Cc1ccc(S(=O)(=O)NCC(=O)OCN2C(=O)c3ccccc3C2=O)cc1	-4%[38.3 µM]	12	3	-6%	4µM*	-2%
Nc1n[nH]c(=S)n1/N=C1/C(=O)Nc2ccccc21	30%	.	.	.	7.9µM*	.
O=S(=O)(Nc1cccc(-c2nnco2)c1)c1ccc(F)cc1F	.	.	.	.	10%	.
C=CCSc1nnc(-c2sc(-c3ccccc3)nc2C)n1C	-12%	-7	-3	?	?	1%
COc1cccc(CN(CC2CCCO2)S(=O)(=O)c2ccc(S(=O)(=O)N(C)C)cc2)c1 (stereo not given)	36%[38.3 µM]	-22	14	-13%	2.8µM*	0%
Cn1c(=O)[nH]c(=O)c2c1nc(N1CCCC1)n2CCCSc1nc2ccccc2o1	7%[38.3 µM]	45	4	28µM*	-3%	-4%
Cc1cc(S(=O)(=O)NC2CCCCC2)ccc1OCC(=O)NCC1CCCO1 (stereo not given)	4%	.	.	.	-1%	.
COc1ccc(OCCC(=O)N2CCCCC2)cc1	23%[38.3 µM]	3	7	16µM*	1%	-2%
CCN1C(=O)c2cccc3c(S(=O)(=O)Nc4ccccc4)ccc1c23	10%[38.3 µM]	-27	-6	-15%	1µM*	-14%
CC1CCCCC1NC(=O)C1CCN(C(=O)c2sccc2-n2cccc2)CC1 (stereo not given)	24%[38.3 µM]	?	-21	-11%	1.1µM*	3%
C#C[C@]1(OC(C)=O)CC[C@H]2[C@@H]3CCC4=CC(=O)CC[C@@H]4[C@H]3CC[C@@]21C	25%	.	.	-6%	6%	-6%[0.00818 µM]
O=C(COC(=O)c1ccccc1)NCC1CCCO1 (stereo not given)	18%[38.3 µM]	-7	-10	-30%	-7%	3%
Cc1cccc(NC(=S)NCCC(C)C)c1	-4%	-5	.	28µM*	-5%	5%
CC1Cc2ccccc2N1C(=O)CSc1nnnn1C1CCCC1 (stereo not given)	4%[38.3 µM]	?	4	-18%	2.5µM*	4%
O=C(C[N+]1(CC#Cc2ccccc2)CCCCC1)c1ccc(Cl)cc1	15%	.	.	.	22µM*	.
COc1ccc(NS(=O)(=O)/C=C/c2ccccc2)cc1	-9%	-16	.	-14%	2.5µM*	-2%

Source: PubChem BioAssay
